Reference: PubChem BioAssay (EPA / NIEHS)
Records with an inconclusive call do not appear. Some structures have more than one record in an assay (separate samples or runs), and their calls can disagree. Active and inactive are the calls of the source. How the source made its calls: active means hit-call score of the fitted dose curve at least 0.9, where 1 is the maximum; inconclusive means response in the unintended direction; inactive means score below 0.9.

Test: ATG_M_06_TRANS: Attagene TRANS-FACTORIAL HepG2 Assay for M06 Transcription Factor (Internal Marker) (AID 2282983);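 on AC50: potency for rise in reporter mRNA above DMSO baseline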
Conditions: HepG2 Attagene TRANS M06 internal marker reporter
Description: ATG_TRANS is a cell-based, multiplexed-readout assay that uses HepG2, a human liver cell line, with measurements taken at 24 hours after chemical dosing in a 24-well plate.ATG_M_06_TRANS is one of 30 assay component(s) measured or calculated from the ATG_TRANS assay. It is designed to make measurements of mRNA induction, a form of inducible reporter, as detected with fluorescence intensity signals by Reverse transcription polymerase chain reaction (RT-PCR) and Capillary electrophoresis technology.Data from the assay component ATG_M_06_TRANS was analyzed into 1 assay endpoint. This assay endpoint, ATG_M_06_TRANS, was analyzed in the positive analysis fitting direction relative to DMSO as the negative control and baseline of activity. Using a type of inducible reporter, measures of mRNA for gain-of-signal activity can be used to understand the background control at the transcription factor-level as they relate to the gene . Furthermore, this assay endpoint can be referred to as a secondary readout, because this assay has produced multiple assay endpoints where this one serves a background control function. To generalize the intended target to other relatable targets, this assay endpoint is annotated to the background measurement intended target family, where the subfamily is internal marker.
Human liver HepG2 cells are transiently transfected with multiple reporter transcription units (MRTUs) in 6-well plates using FuGene 6 reagent (Roche; 3 ml FuGene/1 mg DNA). The MRTU constructs are regulated by a cis-regulating element (promoter). […] A major difference between the CIS and TRANS system is that in CIS activities of endogenous TFs are measured, whereas the TRANS assay evaluates changes in activities of exogenous, chimeric NR-Gal4 proteins. […] At the end of 24 hour incubation, total RNA was isolated using TriZol reagent (Invitrogen). The isolated RNA is then reverse-transcribed using oligo(dT) primer and Mo-MLV reverse transcriptase (Invitrogen) with DNAse I (Ambion) treatment for 30 min. The one-tenth of the produced cDNA was amplified by PCR using Taq DNA polymerase (Invitrogen) and two reporter sequence-specific primers. The PCR products were fluorescently labeled by primer extension with 6-arboxyfluorescein (6-FAM) 5'-labeled reporter sequence-specific primer (2 min at 95 C, 20 s at 68 C and 10 min at 72 C) and these products were digested with 5U of HpaI (New England Biolabs) for 2h at 37 C. The fragments were purified using Qiaquick PCR columns (Qiagen), analyzed on an ABI 3130xL genetic analyzer (Applied Biosystems) with peak positions identified by using a set of X-rhodamine (ROX)-labeled MapMarker1000 molecular weight standards (BioVentures). The raw capillary electrophoresis data was processed using Attagraph software (Attagene).

outcome, inactive:
CC(C)CCOCCC(C)C
c1cc2cccc3c4cccc5cccc(c(c1)c23)c54
O=C(Nc1ccc(Cl)c(Cl)c1)c1cc(Cl)cc(Cl)c1O
CCOC=O
FC(F)(F)C(F)(F)C(F)(F)C(F)(F)I
C=CCOCC(CO)(CO)CO
NNc1nc(-c2ccc([N+](=O)[O-])cc2)cs1
NCc1cccc(CN)c1
O=P(O)(O)CCC(F)(F)C(F)(F)C(F)(F)C(F)(F)C(F)(F)C(F)(F)C(F)(F)C(F)(F)F
Brc1ccc(Oc2ccc(Br)cc2Br)cc1
O=S(=O)(c1ccc(OCc2ccccc2)cc1)c1ccccc1O
CC(=O)Nc1ccc(S(N)(=O)=O)cc1
C[C@]12CC[C@@H]3c4ccc(O)cc4CC[C@H]3[C@@H]1C[C@@H](O)[C@@H]2O
O=C1OC(=O)C(F)(F)C1(F)F
C[N+](C)(CCCNS(=O)(=O)CCC(F)(F)C(F)(F)C(F)(F)C(F)(F)C(F)(F)C(F)(F)F)CC(=O)[O-]
FC(F)(F)N1C(F)(F)C(F)(F)OC(F)(F)C1(F)F
COc1ccc(C#N)cc1
c1ccc(CNc2ncnc3c2ncn3C2CCCCO2)cc1 (stereo not given)
CC(C)(C)c1ccc(O)c(O)c1
O=S(=O)(O)c1ccccc1
Cc1cc(=O)oc2cc(O)ccc12
CCC(C)c1ccccc1O (stereo not given)
Cc1cc(C(=C2C=CC(=Nc3ccc(S(=O)(=O)O)cc3)C=C2)c2ccc(Nc3ccc(S(=O)(=O)O)cc3)cc2)cc(S(=O)(=O)O)c1N
Cc1ccccc1C(OCCN(C)C)c1ccccc1 (stereo not given)
NC(=NCCCCCCN=C(N)/N=C(\N)Nc1ccc(Cl)cc1)/N=C(\N)Nc1ccc(Cl)cc1
OCC(F)(F)C(F)(F)C(F)(F)C(F)(F)C(F)(F)C(F)(F)C(F)(F)C(F)(F)C(F)(F)C(F)(F)C(F)(F)F
C=COC(=O)C(C)(C)CCCCCC
COc1ccccc1NC(=O)c1cc2ccccc2cc1O
Clc1ccc2c(Cl)ccnc2c1
O=C1c2ccc(O)c(O)c2C(=O)c2c(O)ccc(O)c21
COC(=O)C(F)(F)C(F)(F)C(F)(F)F
CCCCCCCCC1CCC(=O)O1 (stereo not given)
CCN(CC)CC
CCCCN(C)C
CCCCCCCCCCCC
C=CC(=O)OCC(CO)(COCC(COC(=O)C=C)(COC(=O)C=C)COC(=O)C=C)COC(=O)C=C
CN(C)CCOC(c1ccccc1)c1ccccc1
CCOCCOCC
CCC(=O)O

AC50, active:
NC(=NCCCCCCN=C(N)/N=C(\N)Nc1ccc(Cl)cc1)/N=C(\N)Nc1ccc(Cl)cc1 23.3 µM
